The list is not random: actives were taken first. Their share in the collection is about 12%.
Lassa entry inh: inhibitors of Lassa virus binding or cell entry | Potency, µM (titrated, usually from 37.9 µM), most hits filed as inhibitors | Lassa virus pseudotype entry inhibition, cell reporter | AID 540256 | hit rate 1.2% among 300,000; calls by dose curve; tested in HEK293 cells; also: nearly all actives have a fitted effect of over 50% in size
Marburg entry inh: Marburg virus entry inhibition; Potency, µM (series often up to 37.8 µM), most hits filed as inhibitors; Marburg virus pseudotyped entry inhibition, cell reporter; AID 540276; hit rate 1.8% among 300,000; calls by dose curve; tested in HEK293 cells
Shiga inhibitor: blocks Shiga toxin action in Vero cells; hit rate 9.2% among 290,000; Vero cells, Shiga toxin protein synthesis inhibition reporter; inhibition, % at 38.7 µM; in the data active = inhibition mostly above about 28%, no sharp cut-off; inactive = mostly below about 43%
CHX counter: counter-screen for Shiga toxin inhibitors: cycloheximide protein synthesis inhibition. cell reporter, cycloheximide protein synthesis inhibition counterscreen. max response, %. hit rate 12% among 300,000; in the data active = max response mostly above about 13%, no sharp cut-off; inactive = mostly below about 14%; also: read at 38.3 µM for the half of the compounds with a filed dose
A number is an active result; i = inactive; ? = inconclusive; nt = not tested or not shown; + = active, no number.

SMILES | Lassa entry inh | Marburg entry inh | Shiga inhibitor | CHX counter
COc1ccccc1C(=O)O/N=C(\c1ccccc1)c1ccncc1 | i | i | i | i
Cc1ccc(C(C)NC(=O)c2ccncc2)c(C)c1 (stereo unspecified) | i | ? | i | i
COc1ccc(C(=O)N2CCCC2)cc1 | i | i | i | i
CC(=O)c1cccc(NC(=O)NC2CC(=O)N(c3ccc4c(c3)OCCO4)C2)c1 (stereo unspecified) | i | i | nt | nt
Cc1ccc(Cl)cc1NC(=O)c1cc2c(=O)n3cccc(C)c3nc2n1C | i | nt | nt | nt
Cc1ccc(SCC(Cc2ccccc2)N2CCN(C)CCC2=O)cc1 (stereo unspecified) | nt | nt | i | i
CCOC(=O)Cc1csc(NC(=O)c2ccc(Cl)s2)n1 | nt | nt | 54 | 60
NC(=O)COC(=O)CCCc1nc2ccccc2s1 | i | i | i | i
Cc1ccc(NS(=O)(=O)Cc2ccccc2)nc1 | i | i | 56 | 25
Cc1ccc(C)c(NC(=O)C(Sc2nc3ccc(C)cc3[nH]2)c2ccccc2)c1 (stereo unspecified) | ? | 8.9µM | i | i
COc1ccccc1-c1ccc2nnc(SC)n2n1 | nt | nt | i | i
COc1ccccc1-c1nc(-c2ccc(Br)cc2)no1 | i | i | i | 30
CC(C)Cc1cc(C(=O)Nc2sc3c(c2C#N)CCCC3)no1 | i | i | i | 33
CC(=O)Oc1ccc(C(=O)Nc2ccc(C3(C#N)CCCC3)cc2)cc1 | nt | nt | i | 12
O=Cc1s/c(=N\S(=O)(=O)c2ccccc2)n(CCCCl)c1Cl | ? | ? | i | i
O=C(Cc1ccccc1)N/N=C/c1cc(Br)c(Br)o1 | i | i | 38 | 43
Cc1ccc(C)c(NC(=O)Cn2c(=O)n(-c3ccccc3C)c(=O)c3c2c2cc(C)ccc2n3C)c1 | i | nt | nt | nt
O=S(=O)(NCc1cc(-c2ccccc2Cl)no1)c1ccccc1 | i | i | i | i
C=CCc1cccc2cc(C(=O)NCCOC)c(=O)oc12 | i | i | i | i
O=C(CSc1nncs1)Nc1ccc(Cl)cc1C(F)(F)F | i | i | nt | nt
O=C(NCC1CC1)[C@@H]1C[C@H]1[C@@H](NP(=O)(c1ccccc1)c1ccccc1)c1ccccc1 | ? | i | i | i
COc1ccc(OCc2ccc(C(=O)N3CCOCC3)cc2)cc1 | i | i | 55.7 | 27.8
Cc1ccccc1OCCOc1ccccc1C=C(C#N)C#N | ? | i | 36 | 28
CN(C)c1cccc(C(=O)NCc2ccc(Cl)cc2)c1 | i | i | 71 | 27
CCN(C(=O)[C@@H]1CCCN1C(=O)c1cccs1)c1nc2cc(Cl)ccc2s1 | i | ? | i | 18
SMILES | Lassa entry inh | Marburg entry inh | Shiga inhibitor | CHX counter
COc1ccc(NC(=O)c2cc3ccccc3o2)cc1OC | i | i | 62.2 | 44.7
CCOC(=O)Cn1c(=O)c(F)cn(Cc2ccc(OC)c([N+](=O)[O-])c2)c1=O | i | ? | i | i
O=C(Nc1ccc2c(c1)OCO2)Nc1ccc(F)cc1F | nt | nt | 87 | 65
COc1cc(C(=O)C(=O)c2ccc(O)c(OC)c2)ccc1O | nt | nt | 51.5 | +
O=C(NC1CCCCCC1)c1cc2ccccc2oc1=O | ? | ? | 43.3 | 42.6
CN(C)/N=C/C=C1\CCC/C(=C\c2ccc(F)c(F)c2)C1=O | ? | ? | + | 87
CN(CC(=O)NCc1ccccn1)S(=O)(=O)c1ccc2ccccc2c1 | i | i | i | i
CN1C(=O)C(C)(C)c2cc(S(=O)(=O)N3CCCC3C(=O)Nc3ccc(F)cc3)ccc21 (stereo unspecified) | i | nt | nt | nt
COc1cc(NC(=O)CN2C(=O)NC(c3ccccc3)(c3ccccc3)C2=O)c(C)cc1[N+](=O)[O-] | ? | ? | i | i
O=C(Oc1ccccc1/C=C\C(=O)c1cc2ccccc2o1)c1ccccc1 | ? | ? | 90.3 | 35.0
COC(=O)c1ccc2nc(Nc3nc4ccc(F)cc4s3)sc2c1 | 6.3µM | 0.79µM | i | 28
COc1cccc(NC(=O)CCN2C(=O)c3ccc([N+](=O)[O-])cc3C2=O)c1 | i | i | i | i
O=S(=O)(Nc1ccc2c(c1)OCCO2)c1c(F)cccc1F | i | i | i | i
CCOc1cc(CNC(=O)C2COc3ccccc3C2)cc(OCC)c1OCC (stereo unspecified) | i | nt | nt | nt
Cc1ccccc1NC(=S)/C(=C(\[O-])c1ccc(C)c([N+](=O)[O-])c1)[n+]1ccccc1 | i | i | i | i
COc1ccccc1OCC(=O)OC/C(O)=C(\C#N)c1nc2ccccc2[nH]1 | nt | nt | i | 16
Cc1ccc(/C([O-])=C(/C(=S)Nc2ccc(SC(F)F)cc2)[n+]2ccccc2)cc1[N+](=O)[O-] | nt | nt | i | i
Cc1ccc(O)c(N=Cc2ccc(C)s2)c1 | i | i | 52 | 37
COCc1cc(SC2CCCCC2)nc(C)n1 | nt | nt | i | i
Fc1ccc(N2CCN(c3cnc4ccccc4n3)CC2)cc1 | nt | nt | 91.1 | 48.7
COc1ccc(CCNC(=O)c2cnc3sc(N4CCCC4)nn3c2=O)cc1OC | i | nt | nt | nt
O=C(Cn1nnc2ccccc2c1=O)NCCc1ccccc1 | ? | i | 25 | i
CCCn1c(SCC(=O)Nc2ccc3c(c2)OCO3)n[nH]c1=O | i | i | nt | nt
N/C(=N\OC(=O)COc1ccc(Cl)cc1Br)c1ccncc1 | i | i | 136.8 | 63.8
NNC(=O)c1cccc(COc2cccc(Br)c2)c1 | ? | i | 73.7 | 31.7
SMILES | Lassa entry inh | Marburg entry inh | Shiga inhibitor | CHX counter
COc1ccc(-c2cc(C(=O)Nc3ccc(C)cc3)no2)cc1 | i | i | i | i
Cc1ccc(NC(=O)NCCCCc2ccccc2)cc1 | nt | nt | 29 | i
O=C(Nc1cccnc1)c1cc2c(s1)-c1ccccc1OC2 | nt | nt | 54 | 43
CC(=O)c1ccc(NC(=O)C2CCC(CNS(=O)(=O)c3cccs3)CC2)cc1 (stereo unspecified) | i | i | nt | nt
O=C(NN1CCOCC1)c1cccc(COc2cccc(Br)c2)c1 | i | i | i | 16.1
COc1ccc(N(C(=O)c2snc(C(N)=O)c2N)C(C(=O)NCc2ccccc2)c2ccc(O)cc2)cc1OC (stereo unspecified) | nt | i | i | i
Cc1ccc(SCCSc2nc(N)cc(=O)[nH]2)cc1 | nt | nt | i | 21.7
COc1ccc2[nH]c(-c3ccc(C)cc3)cc(=O)c2c1 | 4.1µM | ? | i | 32
c1ccc(N2CCN(c3cnc4ccccc4n3)CC2)cc1 | ? | ? | 145.6 | 62.0
Cc1cc(C)cc(NC(=O)COC(=O)CCc2ccc(S(=O)(=O)N3CCOCC3)cc2)c1 | i | i | i | i
CCCc1cc(=O)[nH]c(SCCCCN2C(=O)c3ccccc3C2=O)n1 | i | i | i | i
COCCn1c(=NC(=O)CSCC(=O)N2CCOCC2)sc2cc(C)ccc21 | i | i | i | i
Cc1ccccc1COCCN1CCN(S(=O)(=O)c2ccccc2)CCC1=O | nt | nt | i | i
Cc1ccc2oc(=O)n(CCOc3ccccc3C)c2c1 | i | i | i | i
O=C(N/N=C/c1ccc(O)cc1)c1cc[n+](Cc2ccccc2)cc1 | i | i | i | i
Brc1ccc(-c2nnc(-c3ccccc3)c(N3CCSCC3)n2)cc1 | i | ? | i | i
Cc1ccc(NC(=O)CSc2nccn2C2CCCC2)cc1Cl | i | nt | nt | nt
